From PubChem BioAssay AID777 (Sanford-Burnham Center for Chemical Genomics, 2007)
Among all 96,000 compounds or so, about 19,000 (20%) were called active.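 How the source made its calls: active means blocking of liver enzyme CYP2C9 beyond about 50% at 5 µM (limit read from the data); inactive means the rest.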 Only a sample is shown.

molecular target: Cytochrome P450 2C9 (Homo sapiens) (UniProt P11712); assay: blockers of cytochrome P450 2C9 activity – biochemical, luminescence, ADME assay, primary screen (AID 777); conditions: CYP2C9 Supersomes, luciferin-H conversion, at 5 µM, stronger effect = higher value
Sequence (P11712 whole entry, looked up): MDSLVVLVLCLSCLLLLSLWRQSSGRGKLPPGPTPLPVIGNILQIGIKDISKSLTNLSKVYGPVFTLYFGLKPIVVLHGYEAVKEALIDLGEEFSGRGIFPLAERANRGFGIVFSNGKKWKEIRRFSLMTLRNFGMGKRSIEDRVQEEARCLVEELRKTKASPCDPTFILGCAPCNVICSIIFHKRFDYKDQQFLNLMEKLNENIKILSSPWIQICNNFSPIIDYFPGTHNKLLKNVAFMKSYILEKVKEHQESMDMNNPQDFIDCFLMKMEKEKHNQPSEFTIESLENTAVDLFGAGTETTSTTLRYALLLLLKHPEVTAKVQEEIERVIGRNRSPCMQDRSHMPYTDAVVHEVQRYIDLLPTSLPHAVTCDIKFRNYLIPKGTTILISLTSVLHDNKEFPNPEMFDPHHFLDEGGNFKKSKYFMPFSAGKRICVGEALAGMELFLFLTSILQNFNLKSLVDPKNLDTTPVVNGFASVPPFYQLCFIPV

SMILES	inhibition
Cc1nc(SCC(=O)N2CCc3ccccc3C2)c2c(C)c(C)sc2n1	55.9% (active)
O=P(c1cccs1)(c1cccs1)c1cccs1	12.7% (inactive)
CSCCC(NC(=O)c1ccco1)C(=O)OCC(=O)Nc1ncc(Cl)c(C)c1Cl (configuration not stated)	24.2% (inactive)
CCCCn1c(SCC(=O)NCCc2ccc(OC)c(OC)c2)nc2c1c(=O)n(C)c(=O)n2C	-17.3% (inactive)
C=CCn1c(Oc2ccc(C(=O)OC)cc2)nc2c1c(=O)n(C)c(=O)n2C	8.4% (inactive)
CCCCn1c(SCC(=O)NCC2CCCO2)nc2ccc(N3CCOCC3)cc2c1=O (configuration not stated)	74.1% (active)
O=C(Cn1cncn1)N/N=C/c1c2ccccc2cc2ccccc12	63.7% (active)
Cc1ccc(C(=O)OC2=CC(=O)CC(C)(C)C2)cc1	28.3% (inactive)
CCN(CC(=O)NC(C)C)C(=O)CCNC(=O)c1ccc(Cl)cc1	6.3% (inactive)
COc1ccc(C(=O)Nc2nc(-c3ccc(OC)cc3)c(-c3ccc([N+](=O)[O-])cc3)s2)cc1	19.7% (inactive)
O=c1cccc(-c2ccc(Br)cc2)o1	-19.8% (inactive)
CCOc1ccc(Cn2c(SCCCCC#N)nc3c2c(=O)n(C)c(=O)n3C)cc1OCC	31.1% (inactive)
CSc1ccc(NC(=O)N2CC(C)OC(C)C2)cc1 (configuration not stated)	2.1% (inactive)
O=C(CSc1nnc(Cn2cnc3ccccc32)o1)c1ccccc1	32.1% (inactive)
O=C(OC1CCCCC1=O)c1cccc(S(=O)(=O)NCc2ccccc2)c1 (configuration not stated)	43.1% (inactive)
C=C(Br)Cn1c(CCCC)nc2ccccc21	35% (inactive)
O=C(CN(CC1CCCO1)C(=O)CNS(=O)(=O)c1ccccc1)NCc1ccccc1 (configuration not stated)	2.4% (inactive)
COc1ccc(C2C(C#N)=C(/N=C/N3CCOCC3)OC3=C2C(=O)CC(C)(C)C3)cc1OC (configuration not stated)	69% (active)
O=C(CN1CCN(S(=O)(=O)c2ccc3ccccc3c2)CC1)NC(=O)NC1CCCCC1	-18.3% (inactive)
Cc1ccc(C(=O)NCC(=O)O)cc1S(=O)(=O)N1CCCCC1	3.8% (inactive)
CCCCSc1nnc(-c2ccc(C)cc2)o1	31.3% (inactive)
Cn1c(=O)c2c(nc(N3CCCCCC3)n2CC(=O)c2ccc(Br)cc2)n(C)c1=O	15.6% (inactive)
Cc1cccc(-n2cnc(C(=O)Nc3cccnc3)c2)n1	88.2% (active)

SMILES	inhibition
CC(C)COC(=O)c1ccc(NC(=O)C2C3C=CC(C3)C2C(=O)O)cc1 (configuration not stated)	29.9% (inactive)
O=C(Nc1ccc2c(c1)OCO2)C1CC(c2c(F)cccc2Cl)=NO1 (configuration not stated)	-159% (inactive)
CCCn1c(SCC(N)=O)nnc1C(C)C	-8% (inactive)
O=c1[nH]c2ccccc2n2c(-c3ccccc3)nnc12	62% (active)
CC1CCC(N2CC(=O)N(Cc3ccc4c(c3)OCO4)C(c3ccc(F)cc3)C2=O)CC1 (configuration not stated)	39.6% (inactive)
O=C(C1=C(O)C(=O)N(Cc2ccccc2)C1c1ccco1)c1ccco1 (configuration not stated)	24% (inactive)
CC(C)CNC(=O)COC(=O)/C=C/c1ccccc1[N+](=O)[O-]	-41.6% (inactive)
CN(CC(=O)NC1CCCCC1)S(=O)(=O)c1cccc2cccnc12	-46% (inactive)
NC(=O)COc1ccc(/C=N/NC(=O)C2CCCN2S(=O)(=O)c2ccc(Cl)cc2)cc1 (configuration not stated)	67.3% (active)
Cc1ccccc1C(=O)NCCN=C1NS(=O)(=O)c2ccccc21	7.9% (inactive)
Cc1ccc(S(=O)(=O)N2CC(=O)Nc3ccccc32)cc1C	-50.4% (inactive)
O=C(COc1ccc2c3c(c(=O)oc2c1)CCC3)NC1CCCCC1	73.7% (active)
CCOC(=O)c1c(C)nc(-c2ccccc2)nc1NC(=O)C(C)C	23% (inactive)
Cc1ccc(-c2nnn(CC(=O)N(CCO)C(C(=O)NC(C)(C)C)c3ccncc3)n2)cc1 (configuration not stated)	76.1% (active)
CCC(=O)N1CCc2cc(S(=O)(=O)NC(C(=O)N3CCc4ccccc4C3)C(C)C)ccc21 (configuration not stated)	27% (inactive)
Cc1ccnc(N2CCN(C(=O)CSc3nc4ccccc4nc3N3CCCCC3)CC2)c1	98.5% (active)
CC(C)NC(=O)CSc1nnc(COc2ccccc2Cl)o1	-39.2% (inactive)
COc1cccc(NC(=O)c2ccccc2SC)c1	-4.1% (inactive)
CCC(CC)c1nnc(NS(=O)(=O)Cc2ccccc2)s1	34.3% (inactive)
COc1ccc(C2=NO[C@@H]3C(=O)N(Cc4ccccc4)C(=O)[C@H]23)cc1OC	47% (inactive)
COc1ccc(-c2[nH]nc(-c3ccccc3)c2-c2nc3ccccc3[nH]2)cc1	10% (inactive)
CCOC(=O)CC1=CC(=O)Nc2ccccc2N1	7.1% (inactive)
O=C(Nc1ccc(Br)cc1)c1cccc(NC(=O)C2C3CC4OC(=O)C2C4C3)c1 (configuration not stated)	66.4% (active)

SMILES	inhibition
COCCCNC(=O)C1CC(=O)N(CCc2ccccc2)C1 (configuration not stated)	-3.7% (inactive)
O=c1c2ccccc2nnn1CSc1nnnn1-c1ccccc1	-35.7% (inactive)
c1ccc(-c2nnc(SCc3nc4ccccc4[nH]3)o2)cc1	50.9% (active)
Cc1noc(NS(=O)(=O)c2ccc(N3CC(O)=C(c4ccccc4)C3=N)cc2)c1C	3.3% (inactive)
O=C(Nc1c(-c2ccccc2)nc2c(Br)cc(Br)cn12)c1ccco1	15.6% (inactive)
N#Cc1nc(Cc2ccccc2)oc1NCCc1ccccc1	39.2% (inactive)
CCOC(=O)CN1CC23C=CC(O2)C(C(=O)Nc2ccc(F)cc2)C3C1=O (configuration not stated)	-21.8% (inactive)
COc1ccc(CN2CCn3ncc(C(=O)Nc4ccc(Cl)cc4Cl)c3C2=O)cc1	14.3% (inactive)
Cc1cccc(OCc2nnc(SCC(=O)N3CCN(C(=O)c4ccco4)CC3)n2C)c1C	5.9% (inactive)
O/N=C(\c1ccc2c(c1)OCCO2)C1CCCCC1	35.2% (inactive)
C=CCNC(=O)CCCC(=O)NCC=C	8.2% (inactive)
Cc1ccc2nc(S(=O)(=O)O)[nH]c2c1	-11.8% (inactive)
Cc1cc(=O)n2nc(N3CCCC(C(=O)NCCC4=CCCCC4)C3)sc2n1 (configuration not stated)	61.7% (active)
O=C(Nc1cccc2cccnc12)c1cccc(N2C(=O)CCC2=O)c1	-71.6% (inactive)
CC1(C)CC(=O)C2=C(C1)NCN(CCCN1CCOCC1)C2	3.8% (inactive)
COc1ccc(S(=O)(=O)NC(CC(=O)NCc2ccccc2OC)c2ccco2)cc1 (configuration not stated)	-43.6% (inactive)
CCCS(=O)(=O)C(=C1Nc2ccccc2N1)S(=O)(=O)CCC	8.7% (inactive)
Cc1ccsc1C(=O)OCC(=O)c1cc2ccccc2o1	-30.4% (inactive)
Cc1onc(-c2ccccc2)c1C(=O)Nc1ccccc1C#N	62.8% (active)
COC(=O)/C=C/C(=O)NCc1ccco1	1.2% (inactive)
COC(=O)c1ccc(C2NC(=O)NC(C)=C2C(=O)N(C)C)cc1 (configuration not stated)	-16.8% (inactive)
